# Data reported in PubChem BioAssay (NCI).
# About 83,000 compounds went through this panel and 20% of them were active in at least one assay; those are over-represented in the sample as a whole.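 Assay: single dose, 48 h. Readout: percent growth (0 = no net growth; negative = cell death). Active: <10.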 A number with no mark means an inactive call. Active and inactive are the calls of the source.
# Experiments:
# Assay in all cases: NCI-60 one-dose screen, 48 h (100 = growth as untreated, 0 = no growth, -100 = all killed)
# HCT-15 colon = settings: 10 µM
# HT29 colon = settings: 10 µM
# SNB-75 CNS = settings: 10 µM
# SNB-19 CNS = settings: 10 µM
# PC-3 prostate = settings: 10 µM
# SK-MEL-5 melanoma = settings: 10 µM
# UACC-62 melanoma = settings: 10 µM unless noted
# LOX IMVI melanoma = settings: 10 µM
# SK-MEL-28 melanoma = settings: 10 µM
# SK-MEL-2 melanoma = settings: 10 µM
# SN12C renal = settings: 10 µM
# UO-31 renal = settings: 10 µM
# TK-10 renal = settings: 10 µM unless noted
# ACHN renal = settings: 10 µM
# CAKI-1 renal = settings: 10 µM
# A498 renal = settings: 10 µM
# CCRF-CEM leukemia = settings: 10 µM
# MOLT-4 leukemia = settings: 10 µM
# U251 CNS = settings: 10 µM
# EKVX NSCLC = settings: 10 µM
SMILES,growth (HCT-15 colon),growth (HT29 colon),growth (SNB-75 CNS) [%],growth (SNB-19 CNS) [%],growth (PC-3 prostate) [%],growth (SK-MEL-5 melanoma),growth (UACC-62 melanoma),growth (LOX IMVI melanoma),growth (SK-MEL-28 melanoma) [%],growth (SK-MEL-2 melanoma) [%],growth (SN12C renal) [%],growth (UO-31 renal),growth (TK-10 renal),growth (ACHN renal) [%],growth (CAKI-1 renal),growth (A498 renal),growth (CCRF-CEM leukemia),growth (MOLT-4 leukemia),growth (U251 CNS) [%],growth (EKVX NSCLC) [%]
CC(=O)OCCO,107%,120%,84.7,110,104,102%,108%,107%,100,143,98.5,90.3%,114%,105,104%,109%,111%,102%,,
CC(=O)Nc1cccc(Cl)c1C,106%,97.1%,87.1,107,,102%,,96.8%,107,100,99.7,,95.5%,106,97.7%,93.3%,,,88.9,101
COC(=O)Nc1cccc(Cl)c1OC,96.4%,111%,99,112,103,100%,111%,,114,,112,95.6%,120%,99.8,94.5%,61.9%,,103%,,
CC(CN1CCCCC1)NC(=O)c1scnc1-c1ccccc1 (stereo unspecified),103%,94.2%,86.1,107,92.9,101%,107%,95.2%,107,,106,83.7%,98.1%,109,87.3%,,,104%,,
O=C(Nc1ccccc1)OCCc1ccccc1,96.9%,95%,80.3,101,91,99.3%,104%,107%,100,,95.3,103%,95.2%,104,88.5%,,,101%,,
O=S(=O)(Cc1ccccc1)c1ccccc1,102%,107%,88.5,107,102,104%,111%,107%,98.5,114,104,102%,102%,111,107%,101%,105%,108%,,
O=C(O)CCC(NC(=O)OCc1ccccc1)C(=O)O (stereo unspecified),110%,105%,99.5,98.1,97,101%,90.5%,98.9%,109,,100,94.9%,93.1%,111,101%,106%,101%,105%,,
COc1ccc(/C(C#N)=C2C=C/C(=N/O)c3ccccc3\2)cc1,7.28% (active),-13.3% (active),23.4,61.7,12.8,-28.9% (active),6.75% (active),9.34% (active),46.5,,23.7,31.1%,54.5%,22.6,25.5%,-8.12% (active),,19.2%,,
COc1cc(CCN=Cc2ccccc2O)c([N+](=O)[O-])cc1OC,92.3%,101%,96.6,99.3,98.9,101%,109%,99.4%,113,102,103,79.3%,96.9%,96.7,86.6%,119%,,96.1%,,
S=C1NCc2cncnc2N1,95.4%,104%,86.6,109,96.1,103%,108%,104%,107,,107,88.8%,97.8%,93,85.5%,104%,,95.6%,,
O=[N+]([O-])c1cccc(N=Nc2ccc(O)cc2O)c1,48%,86.2%,69.7,78.2,,,,81.1%,99.1,79.8,79.6,57.3%,65.7%,78.7,39.1%,66.9%,,50.2%,63.7,69.9
CC(C)CCOC(=O)c1ccccc1,111%,108%,95.6,105,,,104%,101%,103,106,102,92%,101%,111,97.1%,97.7%,109%,98.7%,97.5,110
O=C(Cc1ccc(OCc2ccccc2)cc1)NCc1ccc2c(c1)OCO2,48.9%,27.4%,91.8,85.7,64.6,95.8%,61.8%,50%,74.7,,89.9,73.7%,77%,104,,,,55.2%,,
O=c1cc(-c2ccccc2)[nH]c(=S)[nH]1,107%,101%,96.9,104,91,104%,106%,98.3%,103,,102,,95.7%,96.7,175%,97.6%,90.5%,95.3%,,129
COC(=O)CCCCC1=CCC2C(=O)C=C(O)C2C1 (stereo unspecified),96.3%,104%,85.5,104,92.5,102%,103%,97.5%,100,,102,89.9%,96.4%,98.9,,,,82.7%,,
CC1(C)OC(=O)C(c2ccsc2)C(=O)O1,109%,100%,92.5,108,85,101%,105%,88.8%,115,112,107,84.4%,91.8%,107,100%,113%,106%,105%,,105
O=S(=O)(O)c1cc(O)c2c(N=Cc3ccccc3O)c(S(=O)(=O)O)ccc2c1,99.9%,103%,93.4,108,95.5,103%,113%,,114,,109,73.2%,118%,101,96.2%,107%,,99.2%,,
Cc1c(O)cnc2nn(-c3ccccc3)c(=N)n12,100%,96.3%,76.4,98.5,119,101%,106%,102%,112,94.7,97.7,94.5%,109%,96.7,102%,106%,,104%,,
N#CC(=Nc1cccc(F)c1)C1=C(O)c2ccccc2C1=O,76%,105%,54.3,90.4,83,90.7%,82.8%,91.1%,,,82.8,,110%,87.1,47%,79.4%,,96.5%,,
CC[N+](C)(CC)CCO,97.8%,103%,108,97.7,102,101%,102%,101%,110,109,98,92%,95.3%,,,109%,,101%,,

SMILES,growth (HCT-15 colon),growth (HT29 colon),growth (SNB-75 CNS) [%],growth (SNB-19 CNS) [%],growth (PC-3 prostate) [%],growth (SK-MEL-5 melanoma),growth (UACC-62 melanoma),growth (LOX IMVI melanoma),growth (SK-MEL-28 melanoma) [%],growth (SK-MEL-2 melanoma) [%],growth (SN12C renal) [%],growth (UO-31 renal),growth (TK-10 renal),growth (ACHN renal) [%],growth (CAKI-1 renal),growth (A498 renal),growth (CCRF-CEM leukemia),growth (MOLT-4 leukemia),growth (U251 CNS) [%],growth (EKVX NSCLC) [%]
CC(=O)Nc1ccc(NC(C)=O)c2c1C(=O)c1ccccc1C2=O,86.1%,99.7%,85.9,111,81.9,96.8%,73.3%,86%,115,103,86.9,59.5%,92.6%,,68.6%,91.1%,,105%,,73.5
O=[N+]([O-])c1ccccc1S(=O)c1ccccc1[N+](=O)[O-],98.2%,107%,83.1,106,81.1,95.7%,83.3%,70%,100,,99.7,73.4%,135%,106,61.7%,,,42%,,
CCCCCCCCO,98.3%,111%,90.1,103,94.3,,108%,105%,112,117,97.5,111%,110%,105,103%,108%,108%,97.4%,,
C/C(=N\NC(=O)c1ccccc1N)c1ccccc1O,26.5%,37%,83,56.6,50.3,60.5%,32%,36.7%,60.9,71.2,41.1,29.3%,27.6%,,3.89% (active),89%,,19.3%,,
COc1cc(/C=C(\C#N)C(=O)c2ccccc2)ccc1OCc1ccccc1,98.9%,105%,91.7,100,95.2,102%,97.2%,90.9%,112,127,102,79.7%,109%,,96.5%,87.9%,-32.5% (active),106%,,107
C/C(=C\c1ccc([N+](=O)[O-])cc1)C(=O)O,103%,107%,88.5,97.7,84.2,97.8%,99.6%,98.6%,111,110,99,95.3%,105%,98,95.6%,81.7%,87.6%,102%,,94.7
COc1ccc(/C=C/c2cccc[n+]2C)cc1,99.1%,88%,83.2,95.1,,105%,114%,94.2%,109,,110,64.9%,,91,63%,71%,,102%,77.6,
Sc1ccc(Nc2c3ccccc3nc3ccccc23)cc1,79.4%,88.6%,61.9,79.8,76.5,56.6%,63%,88.5%,101,40.7,95.6,82.4%,104%,,,,97.1%,94.1%,,
COc1ccccc1N1CCN(C(=S)Nc2ccccc2)CC1,103%,96.7%,84,99.6,89.9,97.9%,98.2%,90.4%,105,,100,75.3%,95.6%,100,,,,78.7%,,
O=C(OCC(O)C1OC(c2ccccc2)OC(COC(=O)c2ccccc2)C1O)c1ccccc1 (stereo unspecified),96.6%,103%,77.4,94.2,83.5,97.1%,108%,108%,104,,99.6,93.2%,99.6%,106,85.3%,,,102%,,
Nc1nc2c(c(-c3nc(N)nc4c3CCc3ccccc3-4)n1)CCc1ccccc1-2,104%,112%,98.8,,86.9,99.3%,94.6%,98.3%,115,134,102,,131%,95.1,76.9%,125%,107%,115%,114,89.9
CC(=O)Cc1cc(-c2cc(CC(C)=O)[nH]n2)n[nH]1,99.4%,102%,87.1,,96.7,99.6%,90.3%,96.3%,107,111,94.2,,92.4%,95.1,87.7%,99.3%,101%,114%,97.7,89.8
COc1ccc(-c2cc(-c3cc(-c4ccc(OC)cc4)nc(N)n3)nc(N)n2)cc1,103%,105%,91.4,,96.5,97.1%,91.4%,95%,103,115,93.8,,102%,97.6,91.9%,94.1%,76.7%,112%,101,92.1
COc1ccc(C2OC(N)=C(O)C2=O)cc1OC (stereo unspecified),101%,108%,101,,97.2,102%,93.7%,102%,105,117,96.1,,104%,96.9,92.7%,109%,98.2%,109%,111,94.3
O=C1NC(=O)C2C(=O)NC(=O)C1C21CCc2ccccc21 (stereo unspecified),105%,123%,124,,90.1,96.3%,83.6%,102%,113,118,100,,145%,95.6,,137%,78.6%,111%,106,90.1
CC(C)NC(=O)OCc1c(COC(=O)NC(C)C)c(-c2ccc(Cl)c(Cl)c2)n2c1SCC2,47.6%,62.1%,27.8,,61.3,67.7%,-19.3% (active),19.1%,92.8,37.8,36.4,,6.38% (active),18.1,-11.5% (active),,24.9%,17.1%,43.3,62.4
c1c(-c2cc(C3CC3)[nH]n2)n[nH]c1C1CC1,103%,98.7%,112,,98.1,82.1%,87.2%,77.8%,100,104,102,,106%,99.3,97.6%,97.6%,67%,95.2%,95.2,76.6
c1ccc(CN2COc3c(ccc4c3OCN(Cc3ccccc3)C4)C2)cc1,28%,27%,43.7,24,36.5,,-39.1% (active),,34.1,,11.1,-17.5% (active),30.5%,12.3,,51.6%,5.13% (active),0.409% (active),,
O=C(Nc1ccccc1C(=O)NCC1CC1)c1cccs1,93.8%,105%,70.3,100,94.6,,98.4%,102%,110,113,100,89.4%,114%,103,82.7%,106%,,111%,,
